# From PubChem
# The entries come from a sample that favours hits as a whole.
# ClpP mod – qHTS Assay for Activators of ClpP. Potency, µM (series often up to 57.5 µM). ATP-dependent Clp protease proteolytic subunit (Bacillus subtilis (strain 168)), P80244. 1.9% of 340,000 active. purified B. subtilis ClpP, FRET peptide cleavage, 20 min; active = well fitted falling curve with a large enough effect; inconclusive = small, poorly fitted or top-dose-only effect; inactive = no such curve, though single readings can be large or run the other way; note: the source files actives as falling curves though it sought activators and does not explain the sign; nearly all actives have a fitted effect of over 65% in size
# Target sequence (P80244 whole entry, looked up): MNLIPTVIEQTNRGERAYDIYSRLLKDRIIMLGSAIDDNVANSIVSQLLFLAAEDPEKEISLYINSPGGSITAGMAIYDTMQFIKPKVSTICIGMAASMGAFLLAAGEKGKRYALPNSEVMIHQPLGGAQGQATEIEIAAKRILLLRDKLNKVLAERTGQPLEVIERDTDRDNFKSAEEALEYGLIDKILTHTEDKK
#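 Purified B. subtilis ClpP, 10 microg/mL final in Tris/HCl pH8 with KCl, BSA, glycerol and Tween-20, cleaved an Abz/nitrotyrosine-quenched decapeptide. Fluorescence (ex 320, em 430) was read at 0 and 20 min at room temperature. Delta was normalized to 5.8 microM ADEP and DMSO/no-enzyme controls.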
# Eya2 phos inh – Eya2 (human) phosphatase inhibition | O00167 | recombinant Eya2, OMFP fluorescence dephosphorylation (OMFP is methylfluorescein phosphate) | Potency, µM (top dose mostly 76.9 µM), actives largely listed as inhibitors | 0.006% of 330,000 active | AID 488837
#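 Eya2 protein (added as 0.2 uM solution) was preincubated with compound for 10 min at ambient temperature in 50 mM HEPES pH 7.5, 50 mM NaCl, 5 uM MgCl2, 0.05% BSA, 1 mM DTT. OMFP (added at 50 uM) then reacted 10 min; fluorescence read at 485/525 nm.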
# USP2a block – USP2a (human) protease inhibition | USP2 core, Ub-CHOP2 coupled fluorogenic reporter, 485/531 | 0.01% of 330,000 active | AID 463254 | Potency, µM (series often up to 38.3 µM), usual class: inhibitors
#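 USP2 core (10nM final) preincubated 30min RT with compound in 20mM Tris-HCl pH 8.0, 2mM CaCl2, 2mM beta-mercaptoethanol, 0.05% CHAPS; 25nM Ub-CHOP2 plus 25nM reporter substrate added, fluorescence (Ex485/Em531) read after 60min.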
# GALK inh – inhibitors of human galactokinase; P51570; Purified GALK, Kinase-Glo residual ATP luminescence; Potency, µM (titrated, usually from 57.5 µM), usual class: inhibitors; 0.007% of 270,000 active; AID 1868
# Target sequence (P51570 whole entry, looked up): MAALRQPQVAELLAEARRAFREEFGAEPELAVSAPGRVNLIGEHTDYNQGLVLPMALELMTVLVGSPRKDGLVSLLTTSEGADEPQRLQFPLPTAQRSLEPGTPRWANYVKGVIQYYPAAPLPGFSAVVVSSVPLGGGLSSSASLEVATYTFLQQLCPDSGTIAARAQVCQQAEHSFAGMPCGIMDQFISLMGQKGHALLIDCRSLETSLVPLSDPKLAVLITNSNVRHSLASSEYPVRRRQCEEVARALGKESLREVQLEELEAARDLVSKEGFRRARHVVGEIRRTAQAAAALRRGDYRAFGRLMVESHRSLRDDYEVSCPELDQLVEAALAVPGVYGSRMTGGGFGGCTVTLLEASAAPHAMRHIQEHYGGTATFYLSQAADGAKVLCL
#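 Human GALK (5 nM) with 35 uM ATP and 100 uM galactose in 20 mM HEPES pH 8.0, 5 mM MgCl2, 60 mM NaCl, 1 mM DTT, 0.01% BSA. After 1 h at room temperature, leftover ATP was read by Kinase-Glo Plus luminescence.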
# Hits are given with their value; - = inactive; ? = inconclusive; . = no result shown. Unless noted, calls come from the whole dose curve; as a rule, active = well fitted inhibition curve with a large enough effect; inconclusive = small, poorly fitted or top-dose-only effect, or effect the other way; inactive = flat fitted curve, though single readings scatter.
SMILES,ClpP mod,Eya2 phos inh,USP2a block,GALK inh
CCOCCCn1c(SCC(=O)Nc2oc(C)c3c(C)n[nH]c(=O)c23)nnc1-c1ccncc1,.,-,-,.
CCOCCCNC(=O)c1ccc2c(c1)NC(=O)C(CS(=O)(=O)Cc1ccc(F)cc1Cl)N2 (stereo not given),7.1µM,.,.,.
CC1CCN(CCNC(=O)c2ccc(Cn3c(SCc4ccccc4)nc4cccnc43)cc2)CC1,15.8µM,.,.,.
CCCCN1C(=O)C(O)(c2c[nH]c3ccccc23)c2cc(Br)ccc21 (stereo not given),-,.,.,.
Oc1ccc(Br)cc1C=Nc1ccc2c3c(cccc13)CC2,32µM,-,-,-
Cc1ccc(S(=O)(=O)c2c(N)n(CCCO)c3nc4ccccc4nc23)cc1,-,-,-,-
C=CCN1C(=O)/C(=c2\sc3nc(=O)c(Cc4ccccc4)nn3c2=O)c2ccccc21,-,-,-,.
COc1ccc(C(=O)Oc2coc(CSc3nnc(NC(=O)c4cccs4)s3)cc2=O)cc1,28µM,-,-,-
O=C(N/N=C/c1cccc(OCc2ccccc2)c1)c1cccs1,-,-,-,-
COc1ccccc1N(CC(=O)Nc1ccc2c(c1)OCCO2)S(C)(=O)=O,-,-,-,-
O=C(Cn1ncc2c3ccccc3n(Cc3cccc(Cl)c3)c2c1=O)NCCCc1ccccc1,-,.,.,.
COC(=O)C1=CN(CCCN2CCCC2=O)C=C(C(=O)OC)C1c1cccs1,28µM,-,-,-
O=C(c1ccc2nc3ccccc3c(=O)n2c1)N1CCN(Cc2ccc3c(c2)OCO3)CC1,20µM,-,-,-
CC1CCN(c2nc(-c3ccccc3)cc(C(F)(F)F)n2)CC1,?,-,-,-
OC1CCCN(Cc2cccc3ccccc23)C1 (stereo not given),-,-,-,-
COc1ccccc1NC(c1cccnc1)c1ccc2cccnc2c1O (stereo not given),-,-,-,-
CSc1cccc(NC(=O)Cn2c3ncccc3c(=O)n2-c2ccc(C)cc2)c1,25.1µM,.,.,.
CCCN1C(=O)c2ccccc2NC1c1cc(OC)c(OC)c(OC)c1 (stereo not given),18µM,-,-,-
CC1CN(c2cc(-c3ccccc3)c3ccccc3n2)CC(C)O1 (stereo not given),25.1µM,-,-,-
COc1cc(OC)c(OC)cc1/C=N/NC(=O)c1cccc(S(=O)(=O)N2CCOCC2)c1,.,-,-,-
COc1ccc(-c2cn3ccc4ccccc4c3n2)cc1,28µM,-,-,-
Cc1ccc(Cn2nc(C)c(NC(=O)c3nn(C)cc3Cl)c2C)cc1,-,-,-,-
COc1ccc(-c2cc3nc(-c4ccccc4)cc(N4CCN(C(C)=O)CC4)n3n2)cc1,-,.,.,.
Cc1ccc(S(=O)(=O)c2nnn3c2nc(NCCc2ccccc2)c2sccc23)cc1,10µM,.,.,.
CCCCc1nnc(NC(=O)c2oc3ccc(OC)cc3c2C)s1,32µM,-,-,.
SMILES,ClpP mod,Eya2 phos inh,USP2a block,GALK inh
CCOC(=O)C1(Cc2cccc(Cl)c2)CCCN(C(=O)c2ccoc2C)C1 (stereo not given),-,-,-,-
COc1ccc2[nH]c(=O)c(CN(Cc3cccnc3)Cc3nnnn3CC3CCCO3)cc2c1 (stereo not given),-,-,-,-
CC(=O)Nc1ccc(NC(=O)C(C)OC(=O)c2ccc(S(=O)(=O)N3CCCCC3)cc2)cc1 (stereo not given),.,-,-,.
CC(C)Nc1nc2c(-c3cccc(Br)c3)nnn2c2ccccc12,-,.,.,.
Cc1cccc(NC(=O)N[C@@H](C)C(=O)O)c1,16µM,-,-,-
CC(C)(C)c1ccc(NC(=O)CSc2nnc(-c3n[nH]c4ccccc34)o2)cc1,32µM,-,-,-
Cc1ccc2c(c1)NC(=O)C(CC(=O)NCCN(CC(C)C)CC(C)C)O2 (stereo not given),-,-,-,-
Cc1ccc(Nc2c(-c3ccccc3O)nc3cc(C)ccn23)cc1,28µM,.,.,.
Cc1ccc(OCc2ccc(-c3nc(C#N)c(NCc4cccnc4)o3)o2)cc1,35.5µM,.,.,.
CCOc1ccc2c(c1)C(C)=CC(C)(C)N2C(=O)Nc1ccccc1F,28µM,-,-,-
COC(=O)C1=CN(Cc2ccc(OC)cc2)C=C(C(=O)OC)C1c1cccs1,.,-,-,-
CCNc1cccc2c1C(=O)N(C)C2=O,-,-,?,-
CC(=O)Nc1ccc(S(=O)(=O)NNC(=O)c2cc3c4ccccc4n(C)c3s2)cc1,28µM,-,-,-
O=C1c2cc3ccccc3c(-c3ccccc3)c2C(=O)N1c1ccccn1,32µM,-,-,-
CCc1ccc2nc3nc(C)cc(C)c3c(N)c2c1,11µM,-,-,-
COc1ccccc1CNC(=O)CSc1ccc(-c2sc(-c3ccccc3)nc2C)nn1,28µM,.,.,.
CC1(C)Cc2c(C#N)c(NCCN3CCOCC3)nc(-c3ccco3)c2CO1,32µM,-,-,-
COc1ccc(CCNC(=O)C2=CC=CN3CCS(=O)(=O)N=C23)cc1,-,-,-,.
COc1cc2c(cc1OC)C(=NO)CCCC2,-,.,.,.
COc1cc(C)ccc1OCCSc1nc2ccc(NC(=O)c3ccc4c(c3)OCO4)cc2s1,22µM,.,.,.
COc1cccc(CC(=O)Nc2nccs2)c1,-,-,-,-
CC(C)(C)NC(=O)Cn1nc(C(F)(F)F)c2c1CCCC2,.,-,-,-
Cc1n[nH]c(=O)c2c(NC(=O)CSc3nnc(-c4ccncc4)n3C)oc(C)c12,31.6µM,-,-,-
CCCCNC(=O)c1c[nH]c2ccc(S(=O)(=O)N3CCOCC3)cc2c1=O,.,-,-,-
O=C(CN(c1ccc(Br)cc1)S(=O)(=O)c1ccc(Cl)c([N+](=O)[O-])c1)NCCc1ccccc1,25µM,-,-,-
SMILES,ClpP mod,Eya2 phos inh,USP2a block,GALK inh
Cc1ccc(-n2nc(CO)c(C(=O)NCCCCc3ccccc3)n2)cc1,10µM,.,.,.
CC1(C)Cc2c(C#N)c(NCCO)nc(-c3ccco3)c2CO1,.,-,-,-
Cc1c(Cl)cccc1NC(=O)CN(CCc1ccccc1)S(=O)(=O)c1ccccc1,-,.,.,.
Nc1nnc(-c2cc3ccccc3oc2=O)s1,25µM,-,-,-
CCOc1ccc(N2CC(C(=O)Nc3ccc(OC)c(S(=O)(=O)N4CCCCC4)c3)CC2=O)cc1 (stereo not given),28µM,-,-,-
CCN(CC)CCNC(=O)c1ccc2c(c1)NC(=O)C(CS(=O)(=O)Cc1ccc(F)cc1Cl)N2 (stereo not given),28µM,.,.,.
O=C(OCC(=O)N1CCCC1)c1cc(Br)ccc1Cl,.,-,-,-
Cc1cccc(N2C(=O)c3ccc(Br)cc3C2=O)n1,.,-,-,-
C[C@H]1CN([C@@H](C)CO)S(=O)(=O)c2ccc(/C=C/c3ccccc3)cc2O[C@H]1CN(C)C(=O)NC1CCCCC1,35µM,.,.,.
O=C(c1cccc(Cl)c1)N1CCC(C(=O)N2CCN(Cc3ccccc3)CC2)CC1,28µM,-,-,-
COc1ccccc1CNC(=O)c1cc2cccc3c2n1CC(C)S3 (stereo not given),32µM,.,.,.
COC(=O)CCN1CCN(S(=O)(=O)c2ccccc2Br)CC1,-,-,-,-
COC(=O)c1sc(-c2ccccc2)cc1NC(=O)Nc1ccc(Cl)cc1,18µM,.,.,.
CCOC(=O)NC1=NCC(C)S1 (stereo not given),-,-,-,-
COc1ccccc1CNC(=O)Nc1nc(C(N)CCc2ccccc2)cs1 (stereo not given),-,.,.,.
